# Reference: PubChem BioAssay AID2732 (Emory University Molecular Libraries Screening Center, 2010)
# Among all 220,000 compounds or so, about 8,200 (3.7%) were called active. The sample holds actives, similar compounds and a random draw of the others, so the mix is not that of the screen.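 How the source made its calls: active means compounds that reduced the stress-induced luciferase reporter signal by more than about 70% of percent inhibition (limit read from the data); inactive means the rest.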
# Experiment: inhibitors of CHOP promoter induction, primary screen, cell-based, unfolded protein response, luciferase reporter (AID 2732);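 further: 0% = tunicamycin plus vehicle and 100% = wells without tunicamycin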
# Conditions: CHO-K1 CHOP-promoter luciferase, tunicamycin-induced, 15-18 h; at 10 µM; active compounds read high
row,SMILES,inhibition
1,Cc1ccc(C)c2[nH]c(=O)c(CN(Cc3cccnc3)C(=S)NCc3ccco3)cc12,2.47% (inactive)
2,CC(C)(C)NC(=O)/C(=C/c1cccnc1)NC(=O)c1ccco1,12.6% (inactive)
3,CC12C(=O)N(c3ccccc3)C(=O)C1C(c1ccccc1)N1CCCN12 (centres undefined),7.95% (inactive)
4,Cc1ccccc1-c1nnn(CC(=O)c2ccc(S(=O)(=O)N3CCCC3)cc2)n1,76% (active)
5,Cc1ccccc1NC(=O)NCc1ccco1,-12.4% (inactive)
6,CC(NCc1ccccc1OC1CCCC1)c1ccccc1 (centres undefined),11.4% (inactive)
7,NCC(=O)c1cccc2ccc[n+]([O-])c12,-8.9% (inactive)
8,C=C1CCN([C@H](C(=O)NCc2cc(OC)c(OC)c(OC)c2)C(C)C)S(=O)(=O)c2ccccc21,-3.31% (inactive)
9,COc1cccc(CNC(=O)Cc2csc(Nc3nc(=S)[nH]c4ccccc34)n2)c1,49.7% (inactive)
10,O=C(Nc1ccccc1Cl)c1ccc2nsnc2c1,-20.7% (inactive)
11,O=C(NCc1cccnc1)C(=O)Nc1nc(-c2ccccc2)cs1,16.9% (inactive)
12,CCOC(=O)/C(=C\c1ccc([N+](=O)[O-])cc1)C(=O)c1cc(C(C)=O)c(Nc2ccccc2)s1,112% (active)
13,CSc1nc2sc3c(c2c(=O)[nH]1)CCc1ccccc1-3,106% (active)
14,NC(=O)c1ccc(CN2CCC(Cc3ccccc3)CC2)cc1,-9.98% (inactive)
15,C/C(=N\NC(=S)Nc1ccc(C)cc1)c1cc2ccccc2o1,-20.3% (inactive)
16,CC(C)(C)c1ccc(CCC2OCC(CN3CCOCC3)O2)cc1 (centres undefined),3.73% (inactive)
17,Cc1ccc(Nc2nc(CSc3nnnn3-c3ccccc3)cc(=O)[nH]2)cc1,81.8% (active)
18,CN(C)CCCN(Cc1cc2cc3c(cc2[nH]c1=O)OCCO3)C(=O)NC1CCCCC1,5.43% (inactive)
19,O=C(CC(=O)Nc1ccc(Cl)c(Cl)c1)N/N=C/c1ccc(O)cc1,23.4% (inactive)
20,Cc1onc(NC(=O)c2ccc([N+](=O)[O-])o2)c1Br,-20.6% (inactive)
21,Cc1cc(=O)[nH]c(S)c1C#N,2.71% (inactive)
22,CCOC(=O)c1ccc(NC(=O)c2nc[nH]c2C(=O)N[C@@H](CCCCNC(=O)OC(C)(C)C)C(=O)OC(C)(C)C)cc1,44.5% (inactive)
23,O=C(CC(NC(=O)c1ccccc1)c1ccccc1)Nc1ccc(F)c(F)c1 (centres undefined),105% (active)
24,NCCCCCC(=O)N/N=C/c1ccc2nccnc2c1,16.6% (inactive)

row,SMILES,inhibition
1,Cc1nc2ccccc2cc1OCc1ccc(F)cc1,74.8% (active)
2,CCOC(=O)CC1C(=O)NCCN1c1nc2c(C)cccn2c(=O)c1/C=C1\SC(=S)N(C(C)CC)C1=O (centres undefined),5.91% (inactive)
3,Cc1ccc(-c2ccnc3nc(Sc4ncc(C(F)(F)F)cc4Cl)nn23)cc1,81.4% (active)
4,O=C(Nc1ccc2ccccc2c1)Nc1ccc2snnc2c1,79.2% (active)
5,Cc1ccc(S(=O)(=O)N2CCN(C(=O)c3cccs3)CC2)cc1,18.5% (inactive)
6,COc1ccccc1C(c1nnnn1C(C)(C)C)N1CCN(Cc2ccccc2)CC1 (centres undefined),-9.46% (inactive)
7,Cc1cc(C)nc(SCc2cn3c(C)cc(C)nc3n2)n1,19.4% (inactive)
8,Cc1cc(C)cc(NC(=O)NC2CCN(CC(=O)Nc3cccc(Cl)c3C)CC2)c1,14.5% (inactive)
9,CCOc1ccc(Nc2nc(Cl)nc(N3CCN(c4ccc(OC)cc4)CC3)n2)cc1,72.4% (active)
10,COC(=O)C(NC(=O)c1ccc(OC)cc1)(Nc1ncc(S(=O)(=O)c2ccc([N+](=O)[O-])cc2)s1)C(F)(F)F (centres undefined),-14.3% (inactive)
11,CCCn1c(C)cc(C(=O)COC(=O)c2c(C)nn(-c3ccccc3)c2C)c1C,52.2% (inactive)
12,O=c1[nH]nc(SCCS(=O)(=O)c2ccc(F)cc2)n1-c1ccccc1C(F)(F)F,10.5% (inactive)
13,COc1ccc(Cc2cc(-c3ccc(F)cc3)n[nH]c2=O)cc1,15.3% (inactive)
14,CCN(CC)C(=O)CN(c1cccc([N+](=O)[O-])c1)S(=O)(=O)c1ccccc1,0.69% (inactive)
15,O=C(NC1(C(F)(F)F)NC(=O)N(C2CCCCC2)C1=O)c1ccco1 (centres undefined),9.81% (inactive)
16,COc1ccc(NC(=S)Nc2ccccc2Cl)cn1,1.96% (inactive)
17,CSc1nc(-c2ccco2)nn1C(=O)CCc1ccccc1,37.2% (inactive)
18,Oc1ccc2ccccc2c1N=Nc1nccs1,-57.9% (inactive)
19,Cc1cccc(NC(=S)NC(=O)c2ccc(Br)o2)c1,-36.1% (inactive)
20,Cc1ccc(C(=O)c2c(NC(=O)c3ccncc3)sc3c2CCCC3)cc1,73.2% (active)
21,Cc1cc(C)c2cc(CN(Cc3nnnn3Cc3ccc(F)cc3)C3CCCC3)c(=O)[nH]c2c1,8.91% (inactive)
22,CCN(CC)S(=O)(=O)c1ccc(Cl)c(NC(=O)c2ccncc2)c1,4.4% (inactive)
23,COC(=O)c1cc(C(=O)OCC(=O)Nc2cc(C)on2)cc([N+](=O)[O-])c1,4.62% (inactive)
24,CCc1ccccc1NC(=O)/C(=C/c1ccccc1)c1ccccc1,84.8% (active)

row,SMILES,inhibition
1,C/C(Cc1ccccc1)=N\NC(=O)CNC(=O)c1ccccc1Cl,-14.9% (inactive)
2,CN1CCN(C2=NCCO2)CC1,2.43% (inactive)
3,CC(=O)Nc1ccc(C(=O)/C=C/c2ccc[nH]2)cc1,-14.3% (inactive)
4,CC(C)(C)N1CC(c2nc3ccccc3n2Cc2ccc(F)cc2)CC1=O (centres undefined),-17.7% (inactive)
5,C/C(=N\Nc1cccc(C(=O)O)c1)c1ccc2c(c1)Nc1ccccc1S2,-2.01% (inactive)
6,C=CCn1c(N)c(C(=O)OCC(C)C)c2nc3ccccc3nc21,18% (inactive)
7,O=c1c2ccccc2cnn1Cc1n[nH]c(=S)n1-c1ccccc1F,5.73% (inactive)
8,Cc1cc(C(=O)Nc2ccccc2N2CCOCC2)c2ccccc2n1,26.9% (inactive)
9,O=C(O)C(c1ccccc1)C1(O)CCCCC1 (centres undefined),3.7% (inactive)
10,CC(C)(CCl)C(=O)Nc1ccc(Sc2ccc(F)cc2)cc1,68% (inactive)
11,COC(=O)c1sccc1NC(=S)Nc1ccc(C)cc1,10.2% (inactive)
12,CCOC(=O)C1(S(=O)(=O)c2ccccc2)CCN(Cc2ccccc2)CC1,-6.62% (inactive)
13,Cc1ccc2nc(-c3ccccc3)cc(C(=O)O)c2c1,-1.51% (inactive)
14,COc1cccc(N2C(=O)CC(N3CCc4ccccc4C3)C2=O)c1 (centres undefined),-8.87% (inactive)
15,Cc1ccc(NC(=O)Nc2ccccc2)c(Br)c1,38.2% (inactive)
16,Cc1nnsc1C(=O)NCc1c(F)cccc1Cl,15.1% (inactive)
17,CC1CCc2sc(C(=O)N/N=C/C3CCCCC3)cc2C1 (centres undefined),71.4% (active)
18,Cc1ccc(-c2cc(C(=O)NN)n[nH]2)o1,2.15% (inactive)
19,Cc1[nH]n(C)c(=O)c1C(=O)c1c(-c2c(Cl)cccc2Cl)noc1C,-56.3% (inactive)
20,CCc1nc(C)ccc1OCC(=O)N(CC)CC,18.9% (inactive)
21,C#CCNc1ccc(C(=O)OCC)cc1,-15.6% (inactive)
22,CCCNc1c(N)c(=O)c1=O,3.2% (inactive)
23,O=C(Nc1cccnc1)c1cccc(S(=O)(=O)N2CCCC2)c1,1.13% (inactive)
24,O=C(CCl)N(Cc1cccc([N+](=O)[O-])c1)c1cccc(Cl)c1,105% (active)

row,SMILES,inhibition
1,C=CCn1c(SCc2nnc(-c3ccccc3)o2)nnc1C(O)c1ccccc1 (centres undefined),14% (inactive)
2,N#C/C(=C/c1ccc(-c2ccccc2[N+](=O)[O-])o1)C(=O)NCCN1CCCCC1,22.9% (inactive)
3,Cc1[nH]c2ccccc2c1C(=O)COC(=O)C(C)C,9.48% (inactive)
4,Cn1nccc1CNC(=O)c1ccnn1C,-26% (inactive)
5,Cc1cccc(OP(=O)(Nc2c(C)n(C)n(-c3ccccc3)c2=O)Oc2cccc(C)c2)c1,71.4% (active)
6,COc1ccc(-c2nc(CS(=O)CC(=O)N3CCc4ccccc4C3)c(C)o2)cc1 (centres undefined),86.5% (active)
7,O=C(N/N=C/c1ccccn1)c1ccc(S(=O)(=O)N2CCCCCC2)cc1,-0.54% (inactive)
8,O=C(Nc1sc2c(c1-c1nc3ccccc3[nH]1)CCCC2)C1CC1,80.4% (active)
9,COc1ccc(OC)c(-n2c(-c3ccn[nH]3)n[nH]c2=S)c1,12.3% (inactive)
10,CCOC(=O)c1c(NC(=S)NC)sc2c1CCCC2,14.4% (inactive)
11,N#CC(C(=O)c1ccc(S(=O)(=O)N2CCCCCC2)cc1)c1nc2ccccc2[nH]1 (centres undefined),101% (active)
12,O=C(NCCCn1ccnc1)C(=O)NCC1OCCN1S(=O)(=O)c1cc(F)ccc1F (centres undefined),19.4% (inactive)
13,O=S(=O)(Nc1ccc(Cl)cn1)c1cnc(Cl)c(Br)c1,9.6% (inactive)
14,CCOC(=O)c1cc(Sc2ccccc2N)cc(C(=O)OCC)n1,15.6% (inactive)
15,Cc1onc(-c2ccc(Cl)cc2)c1-c1ccnn1S(=O)(=O)c1ccc(Cl)cc1,57.9% (inactive)
16,Cc1ccc(C(=O)Nc2nnc(-c3cccs3)s2)cc1C,48.9% (inactive)
17,Cc1ccc2c(c1)nnc1nnc(SCC(=O)O)n12,3.13% (inactive)
18,CCC(=O)/C(=C(/O)c1ccccc1)c1nc2ccccc2[nH]1,-37.6% (inactive)
19,Cc1ccc(-c2nnn(CC(=O)N(Cc3ccco3)C(C(=O)NC(C)(C)C)c3ccncc3)n2)o1 (centres undefined),6.52% (inactive)
20,CCc1ccc2nc3sc(C(=O)Nc4nnc(CC)s4)c(N)c3cc2c1,76.2% (active)
21,COc1cc(C(F)(F)F)c(C(=O)N(C)c2ccc(Cl)cc2)cn1,13.6% (inactive)
22,Cn1cc(/C=C/c2nc3ccccc3c(=O)n2-c2cccc([N+](=O)[O-])c2)c2ccccc21,86% (active)
